LYP act = activators of human LYP (PTPN22) phosphatase | Q9Y2R2 | recombinant LYP, DiFMUP fluorescence; 0 = plate median, 100 = signal doubled | activation, % at 2 µM | 96,000 compounds, 0.11% hits;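 active = activation at 2 µM above a set limit, the mean plus 5 SD, cut at about 37% in these data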
PTPN22 inh 2 = inhibitors of human LYP (PTPN22) phosphatase. Q9Y2R2. recombinant LYP catalytic domain, DiFMUP fluorescence. inhibition, % at 2 µM. 96,000 compounds, 0.21% hits. AID 640;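 active = inhibition at 2 µM at or above a set limit, the screen mean plus 3 SD, cut at about 24% in these data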
ERb coact inh = blocks coactivator binding to human estrogen receptor beta. inhibition, % at 25.6 µM. AID 633. 86,000 compounds, 1.3% hits. Q92731. TR-FRET ER-beta LBD / SRC1-Cy5 peptide binding; receptor agonist-loaded with 1 µM estradiol;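 active = compounds whose percent inhibition of the receptor-coactivator binding signal exceeds about 50% in the single-dose screen, limit read from the data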
ERa SRC1 pot = ER-alpha (human) coactivator binding potentiation; 86,000 compounds, 1.3% hits; P03372; TR-FRET ERalpha-LBD/SRC-Cy5 coactivator binding, 2 h; 100 = basal binding, no effect; coactivator binding (% of control), % at 25.6 µM; in the data active = activity above about 200%;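 also: binding measured in presence of low estradiol as agonist stimulus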
Target sequence (P03372 whole entry, looked up, the tested form may be a part): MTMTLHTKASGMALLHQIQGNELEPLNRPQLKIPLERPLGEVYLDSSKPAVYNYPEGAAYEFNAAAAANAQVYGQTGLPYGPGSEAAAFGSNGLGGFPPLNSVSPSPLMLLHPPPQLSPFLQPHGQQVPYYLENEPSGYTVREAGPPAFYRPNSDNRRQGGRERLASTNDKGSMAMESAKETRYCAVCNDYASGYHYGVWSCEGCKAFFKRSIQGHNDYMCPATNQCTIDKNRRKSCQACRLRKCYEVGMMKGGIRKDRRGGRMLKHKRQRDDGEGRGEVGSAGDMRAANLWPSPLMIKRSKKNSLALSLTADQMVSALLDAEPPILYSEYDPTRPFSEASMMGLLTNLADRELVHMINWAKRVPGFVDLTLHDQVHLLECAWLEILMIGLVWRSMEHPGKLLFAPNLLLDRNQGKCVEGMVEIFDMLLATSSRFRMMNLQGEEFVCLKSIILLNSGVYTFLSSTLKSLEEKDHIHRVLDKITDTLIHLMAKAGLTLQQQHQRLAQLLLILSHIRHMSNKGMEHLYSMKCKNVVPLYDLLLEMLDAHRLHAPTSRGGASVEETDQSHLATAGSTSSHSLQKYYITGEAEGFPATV
FAK inh = inhibitors of human focal adhesion kinase | Q05397 | 97,000 compounds, 0.84% hits | biochemical FAK kinase activity assay | AID 727 | inhibition, %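 (tested at 7 µM)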
ERa SRC1 inh = ER-alpha (human) coactivator binding inhibition. 86,000 compounds, 1.7% hits. AID 629. TR-FRET ER-alpha LBD / SRC-1 peptide, estradiol-bound. inhibition, % at 25.6 µM; in the data active = inhibition above about 50%
PTPN22 act conf = confirmation of human LYP phosphatase activators. 100 tested, under 10 active. Recombinant LYP, DIFMUP fluorescence, activation; zero set by plate's median compound well. shares compounds with LYP act. activation, % at 2 µM; call rule not given here
FAK inh conf = FAK (human) inhibition confirmed; shares compounds with FAK inh; FAK kinase biochemical inhibition assay; inhibition, % at 7 µM; 750 compounds, 28% hits; AID 794
Of the large screens only hits and unclear results are named; the others gave an inactive call (follow-up assays come after a bar, where shown); [ ] = another dose, or the depositor's remark. The list is not random: actives were taken first. Their share in the collection is about 3.4%. Rule as the data show it, unless noted: active = inhibition above about 19%; inactive = the rest.

C[C@]12CCC(=O)C=C1CCC1C2CC[C@@]2(C)C1CC[C@@]2(O)CC#N (stereo not given in full)	ERb coact inh 54.4 (no result: LYP act, PTPN22 inh 2, FAK inh)
CN1CCN(c2ccc(N)cc2)CC1	ERb coact inh 90.6[fluorescence artefact?], FAK inh 67.2, ERa SRC1 inh 84.0[fluorescence artefact?] | FAK inh conf 74.3
O=C1Nc2ccccc2/C1=C/c1cnc[nH]1	FAK inh 74.8 (no result: ERb coact inh, ERa SRC1 pot, ERa SRC1 inh) | FAK inh conf 47.0
O=C1NC(=O)N(Cc2ccccc2Cl)C(=O)/C1=C/N1CCOCC1	LYP act 43.3 | PTPN22 act conf inactive
CC12CN3CC(C)(CN(C1)P3(=O)Oc1ccccc1)C2=O (stereo not given)	FAK inh 50.5 | FAK inh conf inactive
CC/C(=C\C=C\[C@@H]1C=C[C@@H]2CCC[C@H]2[C@@H]1C(=O)c1ccc[nH]1)[C@@H]1O[C@@H]([C@@H](C)C(=O)O)CC[C@@H]1C	PTPN22 inh 2 25.4
CCN(CC)P(=O)(NC(=O)C(Cl)(Cl)Cl)N(CC)CC.[Cl-].[Cl-].[Cl-].[Nd+3]	ERb coact inh 50.3[fluorescence artefact?], ERa SRC1 inh 69.2[fluorescence artefact?]
O=P1(NCc2ccco2)COc2ccccc2OC1	ERa SRC1 pot 211.0[fluorescence artefact?]
CC(Cc1ccccc1Sc1ccccc1O)N(C)C (stereo not given)	none (no result: ERb coact inh, ERa SRC1 pot, ERa SRC1 inh)
COc1ccc2[nH]c(C)c(CCN3CCC(=O)C(C)C3C)c2c1 (stereo not given)	ERb coact inh 63.6[fluorescence artefact?] (no result: LYP act, PTPN22 inh 2)
Cc1ccc(C(=O)n2cc(CCN3CCS(=O)(=O)CC3)c3ccccc32)cc1	none (no result: ERb coact inh, ERa SRC1 pot, ERa SRC1 inh)
CC1CCC(NCC(O)c2ccccc2)CC1 (stereo not given)	ERa SRC1 pot 293.8[fluorescence artefact?]
Cc1ccccc1CS(=O)(=O)Cc1ccc(C(=O)N2CCC3(CC2)OCCO3)o1	none
O=C(O)c1c[nH]c2ccc(S(=O)(=O)N(CCCl)CCCl)cc12	none
O=C(C1CCC(=O)N1C1CCCCC1)N1CCC2(CC1)OCCO2 (stereo not given)	none
COc1cc(CN2CCN(C(=O)COc3ccccc3)CC2)cc(OC)c1OC	none
CCOc1ccc2[nH]c(=O)c(CN(CCO)C3(c4nnnn4C4CCCCC4)CCCCC3)cc2c1	ERa SRC1 pot 239.2
Cn1cccc1CN1CCN(C(=O)COc2ccccc2)CC1	ERb coact inh 93.1[fluorescence artefact?]
O=P1(NC2CCCC2)COc2ccccc2OC1	none
COCCCn1c(N)c(C(=O)OC(C)COC)c2nc3ccccc3nc21 (stereo not given)	none (no result: LYP act, PTPN22 inh 2, FAK inh)
CCC(C)NC(=O)c1c(N)n(CCCOC)c2nc3ccccc3nc12 (stereo not given)	FAK inh 37.2 | FAK inh conf inactive
CC(c1ccccc1)n1cncc1C(=O)N1CCCC1=O (stereo not given)	none
CN1CCN(c2ccc(C=O)cc2)CC1	none
O=C(NC1CC1)C1CSC(c2cccnc2)=N1 (stereo not given)	none
CCCCn1c(O)c(C=Nc2c(C)n(C)n(-c3ccccc3)c2=O)c(=O)[nH]c1=O	none
c1ccc2cc3cc4ccccc4cc3cc2c1	none (no result: LYP act, PTPN22 inh 2, FAK inh)
